Results filed as inconclusive are left out. Entries that show only a call come without a potency. The source made the active and inactive calls. Calls follow the shape of the dose curve; as a rule, active = well fitted inhibition curve with a large enough effect; inconclusive = small, poorly fitted or top-dose-only effect, or effect the other way; inactive = flat fitted curve, though single readings scatter.
These molecules were tested against ATP-dependent 6-phosphofructokinase (Trypanosoma brucei brucei) (UniProt O15648) (assay: qHTS Validation Assay to Find Inhibitors of T. brucei phosphofructokinase (AID 485368)). Settings: T. brucei PFK enzyme assay, qHTS 7-point titration; series mostly up to 57.5 µM.
Text: NIH Molecular Libraries Probe Production Network [MLPCN]
NIH Chemical Genomics Center [NCGC]
PI Name: Malcolm Walkinshaw, University of Edinburgh
Various species of the protozoan family Trypanosomatidae are responsible for a range of serious human diseases in tropical and subtropical areas of the world. […] Many of the disorders caused by trypanosomatids are fatal if left untreated, but most currently used drugs are inefficient and toxic.
Oxidative metabolism involving the mitochondrial tricarboxylic acid cycle and oxidative phosphorylation are repressed in these parasites, and recent RNA interference (RNAi) experiments have shown that even partial depletion of certain individual glycolytic enzymes can lead to the death of cultured parasites. One such glycolytic enzyme, phosphofructokinase (PFK), catalyzes the formation of fructose-1,6-bisphosphate (F1,6BP) and ADP from fructose-6-phosphate (F6P) and ATP, and in many metabolic circumstances makes an important contribution to the control of flux through the glycolytic pathway. As a specific glycolytic target, PFK is particularly attractive as it catalyzes the first irreversible step in glycolysis, and structural and kinetic studies have shown very substantial and essential differences from corresponding host enzymes, allowing for the discovery of parasite-selective inhibitors.
The goal of this screen is to find small-molecule inhibitors of T. brucei PFK using a biochemical assay that measures PFK activity as a function of ADP production. A luminescence-based assay for T. brucei PFK activity has been developed which uses luciferase to detect production of ADP. Traditional luciferase-based nucleotide detection reagents rely on ATP production as a direct substrate for the luciferase reaction; however, PFK catalyzes the transfer of a phosphate from ATP to F6P, resulting in the net depletion of ATP. To directly measure the ADP product of the PFK reaction, we used the ADP-Glo detection kit (Promega), which utilizes two separate reactions to 1) deplete all remaining uncatalyzed ATP and 2) convert all remaining ADP to ATP, which is then detected through a traditional luciferase-coupled reaction. Compounds were screened as a concentration-titration series that ranged from 57 uM to 0.7 nM.
NCGC Assay Protocol Summary:
Substrate buffer was dispensed into white, solid 1536-well plates at 3uL/well in 0.1M triethanolamine (TEA) buffer, pH 8.0, containing final concentrations of 5 mM MgCl2, 0.01% Tween20, 0.5 mM fructose-6-phosphate (F6P) and 0.1mM ATP. Then, 23 nL of compounds or DMSO were delivered to each well using a pin tool. One uL T. brucei PFK (0.1M TEA, 0.01% Tween20, 0.1% bovine serum albumin (BSA) and 1.25nM PFK, final concentrations) was then dispensed, and plates were incubated at room temperature for 45 min. The luminescent detection reagent, ADP-Glo (Promega), was then added in two steps: the first reagent, ADP-Glo (which converts remaining uncatalyzed ATP), was added at 2.5uL/well and incubated for ten minutes at room temperature, and the second component, Kinase Detection reagent (which converts ADP to ATP as a substrate for luciferase-based luminescence), was added immediately after at 5uL/well, followed by one final ten minute room temperature incubation. The plates were measured on a ViewLux plate reader for luminescent signal using a clear filter with a one second exposure. The %Activity was determined from the corrected luminescence values. As no specific T. brucei PFK inhibitors have been identified in the literature, 1x (1.25nM) and 0x PFK enzyme controls (untreated) were included to normalize %Activity of identified inhibitors; 0x enzyme values corresponded to 100%Activity (full inhibition), while 1x PFK enzyme values were used to normalize 0%Activity (no inhibition).
Concentration-response curves were fitted to the signals arising from the resulting luminescence. […]
Potency is read from the fitted curve at half-maximal effect.

ATP-dependent 6-phosphofructokinase (Trypanosoma brucei brucei), sequence (O15648 whole entry, looked up): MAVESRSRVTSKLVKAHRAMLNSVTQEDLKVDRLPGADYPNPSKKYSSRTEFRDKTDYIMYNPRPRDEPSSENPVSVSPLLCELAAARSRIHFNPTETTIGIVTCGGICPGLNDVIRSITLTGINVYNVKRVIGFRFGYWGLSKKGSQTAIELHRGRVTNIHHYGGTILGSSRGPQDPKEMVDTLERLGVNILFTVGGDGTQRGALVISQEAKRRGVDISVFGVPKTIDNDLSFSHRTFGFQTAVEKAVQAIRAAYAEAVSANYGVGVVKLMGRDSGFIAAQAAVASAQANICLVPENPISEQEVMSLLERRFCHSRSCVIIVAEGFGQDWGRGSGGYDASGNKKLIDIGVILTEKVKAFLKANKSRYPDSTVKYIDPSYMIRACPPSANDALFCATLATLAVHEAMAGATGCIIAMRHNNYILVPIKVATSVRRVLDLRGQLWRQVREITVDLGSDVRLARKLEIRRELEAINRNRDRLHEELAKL

Row | SMILES | Potency
1 | CN1CCN(C2=Nc3cc(Cl)ccc3Nc3ccccc32)CC1 | inactive
2 | Nc1nc2c(ncn2COC(CO)CO)c(=O)[nH]1 | inactive
3 | NCCS(=O)(=O)O | inactive
4 | O=c1c(-c2ccc(O)cc2)coc2cc(O)cc(O)c12 | inactive
5 | O=C(Nc1ccc([N+](=O)[O-])cc1Cl)c1cc(Cl)ccc1O | inactive
6 | CC(C)Cc1ccc(C(C)C(=O)O)cc1 (stereo not given) | inactive
7 | Cc1cnc(C(=O)NCCc2ccc(S(=O)(=O)NC(=O)NC3CCCCC3)cc2)cn1 | inactive
8 | COc1nc(C)nc(Cl)c1NC1=NCCN1 | inactive
9 | COc1ccc(C2CNC(=O)C2)cc1OC1CCCC1 (stereo not given) | inactive
10 | CC(CCc1ccc(O)cc1)NCCc1ccc(O)c(O)c1 (stereo not given) | inactive
11 | Nc1c2c(nc3ccccc13)CCCC2 | inactive
12 | Cc1cc(C(C)(C)C)c(O)c(C)c1CC1=NCCN1 | inactive
13 | CC(C)NCC(O)COc1ccc(CCOCC2CC2)cc1 (stereo not given) | inactive
14 | CCC1(c2ccccc2)C(=O)NCNC1=O | inactive
15 | C[C@](N)(Cc1ccc(O)c(O)c1)C(=O)O | 9.53 µM (active)
16 | COc1ccccc1N1CCN(CC(O)COc2cccc3ccccc23)CC1 (stereo not given) | inactive
17 | Cc1ccccc1N1C(=O)c2cc(S(N)(=O)=O)c(Cl)cc2NC1C (stereo not given) | inactive
18 | O=C1Cc2cc(CCN3CCN(c4nsc5ccccc45)CC3)c(Cl)cc2N1 | inactive
19 | OCCN(CCO)c1nc(N2CCCCC2)c2nc(N(CCO)CCO)nc(N3CCCCC3)c2n1 | inactive
20 | CN(C)c1nc(N(C)C)nc(N(C)C)n1 | inactive

Row | SMILES | Potency
21 | Nc1nnc(-c2cccc(Cl)c2Cl)c(N)n1 | inactive
22 | CN1C2CCC1CC(OC(=O)C(CO)c1ccccc1)C2 (stereo not given) | inactive
23 | COc1cc2nc(N3CCN(C(=O)C4COc5ccccc5O4)CC3)nc(N)c2cc1OC (stereo not given) | inactive
24 | Nc1ccn([C@H]2CC[C@@H](CO)O2)c(=O)n1 | inactive
25 | Cc1cc(C(C)(C)C)cc(C)c1CC1=NCCN1 | inactive
26 | CN1CCC(=C2c3ccccc3C=Cc3ccccc32)CC1 | inactive
27 | CN(C)C(=O)C(CCN1CCC(O)(c2ccc(Cl)cc2)CC1)(c1ccccc1)c1ccccc1 | inactive
28 | CC12CC3CC(C)(C1)CC(N)(C3)C2 | inactive
29 | NCCc1cnc[nH]1 | inactive
30 | CCC1(C)CC(=O)NC1=O (stereo not given) | inactive
31 | CCN1CCCC1CNC(=O)c1cc(S(=O)(=O)CC)c(N)cc1OC (stereo not given) | inactive
32 | CNCCCC12CCC(c3ccccc31)c1ccccc12 | inactive
33 | CC(C)C(=O)Nc1ccc([N+](=O)[O-])c(C(F)(F)F)c1 | inactive
34 | CCCNCC(O)COc1ccccc1C(=O)CCc1ccccc1 (stereo not given) | inactive
35 | Cc1ccc(C(=O)Nc2ccc(S(=O)(=O)O)c3cc(S(=O)(=O)O)cc(S(=O)(=O)O)c23)cc1NC(=O)c1cccc(NC(=O)Nc2cccc(C(=O)Nc3cc(C(=O)Nc4ccc(S(=O)(=O)O)c5cc(S(=O)(=O)O)cc(S(=O)(=O)O)c45)ccc3C)c2)c1 | 0.675 µM (active)
36 | CN(C)CCC=C1c2ccccc2C=Cc2ccccc21 | inactive
37 | NC(=O)OCC(COC(N)=O)c1ccccc1 | inactive
38 | CCOC(=O)c1ncn2c1CN(C)C(=O)c1cc(F)ccc1-2 | inactive
39 | C[C@H]1c2cccc(O)c2C(O)=C2C(=O)[C@]3(O)C(O)=C(C(N)=O)C(=O)[C@@H](N(C)C)[C@@H]3[C@@H](O)[C@@H]21 | inactive
40 | CC1COc2c(N3CCN(C)CC3)c(F)cc3c(=O)c(C(=O)O)cn1c23 (stereo not given) | inactive

— PubChem BioAssay (NCATS)
